Results from PubChem BioAssay AID1465 (SRMLSC, 2008).
In all, about 220,000 compounds went through this assay and about 160 (0.073%) were called active. Not all results are given here. Entries with a potency or affinity are not part of this list. Unmarked numbers belong to inactive results.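 Rule for the calls: active = fold induction of absorbance versus untreated yeast above a set limit, then at least 30% activation at any dose in follow-up; inconclusive = repeats straddling the limit, or above it without dose testing; inactive = fold induction below the set limit.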

Assay: enhancers of respiration in Yfh1-depleted yeast, dose response, Friedreich's ataxia, plus single-dose screen (AID 1465)
Settings: S. cerevisiae Yfh1-off respiration, WST-1 reduction, 72 h; at 50 µM; active compounds read high
With `CC(Oc1cccc2c1OC(C)(C)C2)C(=O)O` (configuration not stated) the fold induction was 1.05.
`CC(C)c1nnc(SCC(=O)N2CCc3ccccc32)n1C` gave a fold induction of 0.98.
Molecule `O=C1c2ccccc2NC(c2ccc(-c3cccc([N+](=O)[O-])c3)o2)N1O` (configuration not stated) has a fold induction of 0.9.
Molecule `O=C1c2ccccc2NC(c2ccc(-c3ccc(Br)cc3)o2)N1O` (configuration not stated) has a fold induction of 0.77.
For `O=c1oc2ccccc2cc1C1=Nn2c(nnc2-c2cccnc2)SC1`, the fold induction was 1.06.
Molecule `O=C(N/N=C/c1c(O)n(-c2ccccc2Cl)c(=O)c2ccccc12)c1cccnc1` has a fold induction of 1.49.
Work on `COc1ccc(Cn2c(O)c(C=Nc3ccccc3)c3ccccc3c2=O)cc1` yielded a fold induction of 1.05.
`Cc1c(/C=N/NC(=O)c2cccnc2)c2ccccc2n1Cc1ccccc1` showed a fold induction of 1.01.
Work on `COc1ccc(Cn2c(O)c(C=Nc3ccc(OC)cc3)c3ccccc3c2=O)cc1` yielded a fold induction of 1.13.
`CC1CCC(NC(=S)NCCN(C)C)CC1` (configuration not stated) showed a fold induction of 1.
For `O=C1C2CCCN2C(c2ccc(Br)cc2)N1c1ccc(F)cc1` (configuration not stated), the fold induction was 0.86.
For `CCOC(=O)/C(C(N)=NCC(C)C)=C(/O)c1ccccc1`, the fold induction was 0.925.
In the case of `O=C(CSc1nc(-c2ccc(F)cc2)cc(C(F)(F)F)n1)Nc1ccc2c(c1)OCO2`, the fold induction is reported as 0.96.
With `O=C(OCCOc1ccccc1)c1n[nH]c2ccccc12` the fold induction was 0.95.
With `COC(=O)[C@H](C)NC(=O)Nc1ccc(OC)cc1OC` the fold induction was 1.1.
`Cc1noc(C)c1CSc1ccc(Br)cc1` gave a fold induction of 0.89.
`COc1ccc(C(=O)NCC(=O)N/N=C/C=C/c2ccccc2)cc1OC` showed a fold induction of 0.96.
In the case of `CCCCCCN1C=CC(=C/C=C(\C#N)C(=O)OCC)C=C1`, the fold induction is reported as 1.18.
Work on `CCOC(=O)/C(C#N)=C/C=C1\C=Cc2ccccc2N1CC` yielded a fold induction of 1.
Molecule `CCCCNC(=S)N1CCN(c2ccc(C(C)=O)cc2)CC1` has a fold induction of 0.96.
`COc1cccc(NC(=O)NCCC2=CCCCC2)c1` gave a fold induction of 0.86.
In the case of `Cc1ccccc1C(=O)NNC(=O)C(C)N1C(=O)c2ccccc2C1=O` (configuration not stated), the fold induction is reported as 1.01.
With `NC(=S)n1[nH]c(-c2ccc([N+](=O)[O-])cc2)c(N=Nc2ccc(Cl)cc2)c1=O` the fold induction was 1.58.
`NC(=S)n1[nH]c(-c2ccc([N+](=O)[O-])cc2)c(N=Nc2cccc(Cl)c2)c1=O` gave a fold induction of 1.01.
For `Cc1ccc(-n2c(SCC(=O)Nc3cc(C)on3)nc3c(c2=O)SC(C)C3)cc1` (configuration not stated), the fold induction was 1.05.
Work on `CC(C)C(c1nnnn1CCc1ccccc1)N1CCOCC1` (configuration not stated) yielded a fold induction of 1.03.
`COc1cccc2c1C(=O)C=C(C)C2=O` showed a fold induction of 1.23.
In the case of `CC(C)(C=O)C1=CC(=O)c2ccccc2C1=O`, the fold induction is reported as 1.3.
In the case of `Cc1ccc(N2CCN(C(=O)c3cccc([N+](=O)[O-])c3)CC2)cc1Cl`, the fold induction is reported as 0.82.
`O=C(CSc1ccccc1)Nc1ccc(C(=O)Nc2ccc(O)cc2)cc1` showed a fold induction of 1.06.
Molecule `O=C(Cn1cnc2cc([N+](=O)[O-])ccc2c1=O)Nc1ccc2c(c1)OCO2` has a fold induction of 0.88.
With `Cc1cccc(NC(=S)NNC(=O)COc2ccc(Cl)cc2Cl)c1` the fold induction was 1.14.
Work on `COc1ccc(NC(=S)NNC(=O)COc2ccc(Cl)cc2Cl)cc1` yielded a fold induction of 0.84.
`O=C(NCc1ccc(Cl)cc1)C1CCC(CNc2c(N3CCOCC3)c(=O)c2=O)CC1` (configuration not stated) showed a fold induction of 1.07.
`O=C(N/N=C/c1cc([N+](=O)[O-])ccc1O)c1cc(-c2ccccc2)nc2ccccc12` gave a fold induction of 1.16.
With `COc1cc([N+](=O)[O-])cc(/C=N/NC(=O)c2cc(C)nc3ccccc23)c1O` the fold induction was 1.4.
Molecule `Cc1ccccc1-c1nc(CN2CCSCC2)c(C)o1` has a fold induction of 1.04.
